What is called inhibition is the drop in the measured response relative to a control, in per cent.

The nature of this assay: inhibition of PEG-3 promoter-driven reporter – cell-based, HeLa, luciferase, CREF/GAPDH counter-screen panel, dose response (AID 624167). The note with it: CREF/GAPDH counter-screens; run 1, dose range 1, at 100 µM (top of the series). (In general: The purpose of a counterscreen is to sort out artefacts and off-target activity.)
Turning to `Cc1cc(C)c2sc(NNC(=O)c3ccc(S(=O)(=O)N4CCc5ccccc5C4)cc3)nc2c1`, the inhibition came to 58.6%.

As for `CCc1ccc(/C=C2\SC(=S)N(CCCC(=O)Nc3cc(C)on3)C2=O)cc1`, the inhibition is 75.9%.

On to `COc1ccc(Nc2ncnc3ccc(Br)cc23)c(OC)c1`, for which the inhibition amounted to 90.8%.

As for `CC(/C=C/c1ccccc1)=N/NC(=O)c1cc([N+](=O)[O-])cc([N+](=O)[O-])c1`, the inhibition was 5.41%.

With `O=C(c1ccco1)N1CCN(C(c2ccccc2Cl)c2nnnn2Cc2cccs2)CC1` (stereo not drawn), the inhibition came to 69.4%.

`O=C(/C=C/c1ccc(Cl)c([N+](=O)[O-])c1)c1ccc(O)cc1`: the inhibition stood at 100%.

For the molecule `O=C(CCn1cnc(-c2ccccc2)c1-c1ccccc1)N/N=C/c1ccccc1O`, the inhibition turned out to be 67.6%.

For `Cc1oc(-c2ccc3c(c2)OCCO3)cc1C(=O)O`, the inhibition was 98.6%.

Consider `O=C(Nc1ccccc1)c1nc[nH]c1C(=O)NCCCCCCNC(=O)c1[nH]cnc1C(=O)Nc1ccccc1`, for which the inhibition was -2.1%.

For the molecule `CS(=O)(=O)c1ccc(-c2sc3ccccc3c2C#CCCO)cc1`, the inhibition was 90.1%.

On to `CCCCCCCn1c(=N)n(CC(=O)c2ccco2)c2ccccc21`, for which the inhibition was found to be 92.5%.

As for `O=C(N/N=C/c1cc([N+](=O)[O-])ccc1O)c1ccc(COc2ccc3c(c2)CCC3)o1`, the inhibition is 27.1%.

As for `Clc1ccccc1/C=C/c1nc(-c2ccccn2)no1`, the inhibition was 97.4%.

On to `CS(=O)(=O)Nc1cccc(NC(=O)C2Cc3c(-c4ccccc4)ccnc3O2)c1` (stereo not drawn), for which the inhibition came out at 0.156%.

With `O=C(O)c1ccc(N/N=C/c2ccc3c(c2)OCO3)cc1`, the inhibition was 96.9%.

`CN=c1sc2c(n1C)C(=O)c1ccccc1C2=O`: the inhibition was determined as 89.9%.

Turning to `Cc1cc(C(=O)Nc2cccc(C(=O)O)c2)oc1C`, the inhibition was 89.9%.

Regarding `CC(=O)c1sc2c(c1OC(=O)c1ccc(Cl)cc1Cl)c(=O)n(-c1ccccc1)c(=S)n2-c1ccccc1`, the inhibition is 85.9%.

With `CCCC(=O)NC(c1ccccc1)c1ccc2cccnc2c1O` (stereo not drawn), the inhibition worked out at 26.9%.

Consider `CN1CCC2(CC1)N=C(c1ccc(F)cc1)C(=S)N2C(=O)c1ccc(C(C)(C)C)cc1`, for which the inhibition worked out at 93.1%.

As to `Cc1ccccc1CNC(=O)C1CCCN(c2nnc(C)c3c(C)n(-c4ccccc4)nc23)C1` (stereo not drawn), the inhibition came to 97.3%.

In the case of `Cc1ccc(-n2c(N)c(C(=O)Nc3c(C)n(C)n(-c4ccccc4)c3=O)c3nc4ccccc4nc32)cc1`, the inhibition stood at 77.5%.

Regarding `Nc1nonc1-n1nnc(C(=O)N/N=C/c2cc(Br)ccc2O)c1CNc1ccccc1`, the inhibition came out at 70.2%.

With `O=C(N/N=C\c1c(O)ccc2ccccc12)c1cncc(Br)c1`, the inhibition amounted to 65.3%.

For the molecule `Cc1cccc(OCC(=O)NCC(=O)N/N=C/c2cc(Br)cc(Br)c2O)c1`, the inhibition amounted to 67.3%.

In the case of `COc1cc(/C=C2\SC(=Nc3ccccc3OC)NC2=O)ccc1O`, the inhibition is 43.9%.

For the molecule `CCc1ccc(/C=C2\SC(=S)N(CCCC(=O)Nc3ccccn3)C2=O)cc1`, the inhibition was 78.8%.

As for `O=C1C=CC(=O)N1c1ccc(-c2nc3ccccc3o2)cc1`, the inhibition turned out to be 100%.

With `O=C(N/N=C/c1ccc(Cl)c([N+](=O)[O-])c1)c1cc(-c2ccc3c4c(cccc24)CC3)n[nH]1`, the inhibition worked out at 75.4%.

On to `COCCCNC(=O)c1ccc(Cn2c(=O)c3ccccc3n(Cc3ccccc3C#N)c2=O)cc1`, for which the inhibition was 32.3%.

As to `CCCCCCCNC(=O)C1(CC2CC(c3cccc(Br)c3)=NO2)CCNCC1` (stereo not drawn), the inhibition amounted to 95%.

Consider `O=[N+]([O-])c1nn(-c2ccc3c(c2)OCCO3)n(O)c1=Nc1ccc(Cl)cc1`, for which the inhibition turned out to be 78.7%.

As to `COc1cccc2c1C(=O)c1c(O)c3c(c(O)c1C2=O)CC(O)(C(C)=NNC(=O)c1ccc(Cl)c(Cl)c1)CC3OC1CC(N)C(O)C(C)O1` (stereo not drawn), the inhibition was determined as 92%.

For the origin of these results see PubChem BioAssay AID624167 (Sanford-Burnham Center for Chemical Genomics, 2012).
